JMJD2A Tudor – qHTS Assay for Inhibitors of JMJD2A-Tudor Domain; Lysine-specific demethylase 4A (Homo sapiens), O75164; AlphaScreen JMJD2A-Tudor / H3K4me3 peptide binding; Potency, µM (doses to about 114 µM), for the others: at the highest dose activity change, negative = inhibition, hits mostly inhibitors; 4.4% of 390,000 active; further: potency means the concentration at half of the fitted maximal effect; on the % scale 0 is the no-effect control and ±100 the full control effect; nearly all actives have a fitted effect of over 50% in size
G9a inh – qHTS Assay for Inhibitors of Histone Lysine Methyltransferase G9a | G9a H3K9 monomethylation, AlphaScreen, 2 h | 8.8% of 350,000 active | Histone-lysine N-methyltransferase EHMT2 (Homo sapiens), Q96KQ7 | AID 504332, 2011 | Potency, µM (series often up to 102 µM), inactives show at the top dose activity, negative = inhibition, actives largely listed as inhibitors; further: potency means the concentration at half of the fitted maximal effect; on the % scale 0 is the no-effect control and ±100 the full control effect; nearly all actives have a fitted effect of over 75% in size
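Chemiluminescent proximity detection of H3K9 monomethylation, read after 10 min bead incubation in the dark. Reaction: 20 nM G9a, 500 nM biotin-H3K9 peptide, 20 uM SAM cofactor, 2 h, room temperature, following 15 min enzyme-compound preincubation.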
PLK1 PBD block – qHTS for Inhibitors of PLK1-PDB (polo-like kinase 1 - polo-box domain): Primary Screen | Plk1 PBD binding of FITC phosphopeptide, fluorescence polarization | Serine/threonine-protein kinase PLK1 (Homo sapiens), P53350 | 2.8% of 360,000 active | Potency, µM, inactives show max response, negative = inhibition, usual class: inhibitors; further: potency means the concentration at half of the fitted maximal effect; series mostly up to about 57 µM; on the % scale 0 is the no-effect control and ±100 the full control effect; nearly all actives have a fitted effect of over 65% in size
PI5P4Ka inh – qHTS for Inhibitors of phosphatidylinositol 5-phosphate 4-kinase (PI5P4K); max response, %; 1.2% of 330,000 active; Phosphatidylinositol 5-phosphate 4-kinase type-2 alpha (Homo sapiens), P48426; PI5P4Kalpha enzyme, ADP-Glo luminescence, 60 min; hits give low values; active means max response of -50% or lower; inconclusive means between -30% and -50%; inactive means -30% or higher; further: value at the top dose of about 77 µM; on the % scale 0 is the no-effect control and ±100 the full control effect
Target sequence (P48426 whole entry, looked up): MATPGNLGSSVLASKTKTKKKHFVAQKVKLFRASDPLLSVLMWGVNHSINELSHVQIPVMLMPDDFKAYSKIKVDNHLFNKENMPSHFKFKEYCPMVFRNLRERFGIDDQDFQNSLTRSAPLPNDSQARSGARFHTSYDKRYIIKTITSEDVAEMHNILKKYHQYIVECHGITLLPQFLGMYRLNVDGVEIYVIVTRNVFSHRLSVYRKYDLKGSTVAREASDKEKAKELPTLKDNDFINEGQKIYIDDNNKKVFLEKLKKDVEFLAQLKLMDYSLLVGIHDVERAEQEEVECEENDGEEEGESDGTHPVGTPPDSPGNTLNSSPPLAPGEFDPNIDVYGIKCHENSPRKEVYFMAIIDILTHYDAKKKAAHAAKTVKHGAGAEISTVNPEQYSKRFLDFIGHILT
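Human PI5P4Kalpha with substrate in 0.038 M HEPES pH 7.4, 0.28 mM EGTA, 0.1% CHAPS, 5% DMSO; reaction started with 5 microM ATP (final), 60 min at room temperature. ADP formed read by ADP-Glo luminescence.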
BAZ2B block – qHTS Assay for Inhibitors of BAZ2B | AlphaScreen BAZ2B-H3K14Ac peptide displacement | Bromodomain adjacent to zinc finger domain protein 2B (Homo sapiens), Q9UIF8 | Potency, µM (doses to about 114 µM), for the others: top-dose activity change, negative = inhibition, actives largely listed as inhibitors | 4.4% of 360,000 active; further: potency means the concentration at half of the fitted maximal effect; on the % scale 0 is the no-effect control and ±100 the full control effect; nearly all actives have a fitted effect of over 60% in size
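Multi-concentration screen (max 110 uM) measuring displacement of acetylated histone H3 peptide from BAZ2B by AlphaScreen, using 50 nM protein, 50 nM peptide and 10 ug/mL streptavidin donor plus Ni-chelate acceptor beads.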
HP1b chromo inh – HTS for Inhibitors of HP1-beta Chromodomain Interactions with Methylated Histone Tails; Chromobox protein homolog 1 (Homo sapiens), P83916; AlphaScreen HP1-beta / biotin-H3K9me3 peptide binding; Potency, µM (doses to about 114 µM), inactives show top-dose activity change, negative = inhibition, hits mostly inhibitors; 0.56% of 390,000 active; AID 540317, 2011; further: potency means the concentration at half of the fitted maximal effect; nearly all actives have a fitted effect of over 70% in size
Target sequence (P83916 whole entry, looked up): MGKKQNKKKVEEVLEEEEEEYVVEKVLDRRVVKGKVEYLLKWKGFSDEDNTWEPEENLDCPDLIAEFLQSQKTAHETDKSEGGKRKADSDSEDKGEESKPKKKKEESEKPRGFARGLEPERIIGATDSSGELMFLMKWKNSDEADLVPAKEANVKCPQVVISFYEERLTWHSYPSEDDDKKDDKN
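Compound inhibition of the preformed complex between 50 nM HP1-beta and 50 nM biotinylated H3K9me3 peptide was read by AlphaScreen. Buffer was PBS pH 7.4 with 0.01% Tween-20. Incubations ran 30 min at room temperature, with 10 ug/mL donor/acceptor beads.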
* = called active by the depositor; ? = inconclusive; / = not tested or not shown; [ ] = dose if it differs, or a comment. Only some compounds are listed: those with a hit (about 12% of all), similar ones and a draw of the others. Unless noted, the call rests on the fitted dose curve; in most records, active means well fitted curve in the direction sought with a large enough effect; inconclusive means small, poorly fitted or top-dose-only effect, or another doubt; inactive means no such curve, though single readings can be large; an effect the other way counts as inactive or inconclusive.

SMILES	JMJD2A Tudor	G9a inh	PLK1 PBD block	PI5P4Ka inh	BAZ2B block	HP1b chromo inh
C/C(=C\c1ccccc1)CN1CCN(c2ccccc2F)CC1	5µM*	?	3%	/	-38%	?
O=C(c1nc2ccc(Cl)cn2c1CN1CCCC1)N1CCc2ccccc2C1	?	79µM*	-27%	-20	?	9%
Nc1nc2c(F)c(F)c(F)cc2s1	-14%	18µM*	27µM*	?	-2%	3%
CC(C)(C)C(=O)Nc1ccc2nc(SCC(=O)N3CCc4ccccc43)sc2c1	-16%	0%[59 µM]	/	/	3%	24%
CCOC(=O)CN1CC23C=CC(O2)C(C(=O)NC2CCCC2)C3C1=O (stereo unspecified)	-6%	45µM*	-1%	-1	25%	44%
Cc1cc(C)n(-c2nnc(C)n2/N=C/c2ccccc2O)n1	7.9µM*	-33%[12.7 µM]	1%	-1	-4%	4%
COc1ccccc1NC(=O)N(C)C[C@H]1Oc2ncc(Br)cc2C(=O)N([C@H](C)CO)C[C@H]1C	/	/	5%	6	/	/
COc1ccc(N2C(=O)C3C4C=CC(C5CC45)C3C2=O)c([N+](=O)[O-])c1 (stereo unspecified)	-20%	14%	-1%	-11	12%[57.1 µM]	24%
COc1ccc(N2CCN(C(=O)CCC(=O)N3Cc4ccccc4Oc4ncccc43)CC2)cc1	-27%	/	-3%	2	40µM*	5%
Cc1nn(-c2ccc(N3CCCCC3)nn2)c(C)c1CCC(=O)NCc1ccc(OC(C)C)cc1	-19%	1%[59 µM]	/	/	-13%	30%
O=C(Nc1nncs1)c1cc(-c2ccco2)nc2ccccc12	?	/	?	?	/	3%
C=CCn1c(SCC(=O)c2c(N)n(C)c(=O)n(C)c2=O)nc2sc(C)c(C)c2c1=O	-9%	-10%	-8%	/	-29%	47%
O=C1NC(=S)N(C(=O)c2ccc(F)cc2)/C1=C/c1ccccc1	40µM*	10µM*	-26%	?	45µM*	-35%
Cc1ccc(OCCn2c(-c3ccc(Br)cc3)nc3ccccc3c2=O)cc1C	2%	-8%[59 µM]	/	/	9%	30%
OCCN(Cc1ccccc1)Cc1ccc(Cl)cc1Cl	3.5µM*	7.1µM*	-3%	/	?	?
CCOC(=O)C1=C(C)N(CCCCCC(=O)O)C(=O)NC1c1ccccc1Cl (stereo unspecified)	-18%	56µM*	2%	0	?	34%
COc1ccc(N2CCN(C(=O)CCCCCn3c(=O)[nH]c4ccsc4c3=O)CC2)cc1	-25%	40µM*	-3%	-1	-21%	-16%
COc1ccc(NS(=O)(=O)c2ccc(O)c(NC(=O)c3cc4c(C)nn(-c5ccc(F)cc5)c4s3)c2)cc1	?	-3%[59 µM]	75µM*	-25	-38%	5%
CCOc1ccc(OCC)c(S(=O)(=O)NCc2ccccn2)c1	89µM*	-25%[59 µM]	-4%	/	-6%	9%
CCC(C)NC(=O)NC(=O)CSc1nnc(-c2ccccc2F)n1C1CC1 (stereo unspecified)	-3%	35µM*	-9%	5	3%	44%
N/C(=N\OC(=O)CCCc1ccccc1)c1ccccc1Cl	69%	138%	-2%	0	136%	121%
O=C(Cc1ccccc1[N+](=O)[O-])NCc1ccc(Cl)cc1Cl	-21%	?	6%	-1	10%	10%
O=C(NNC(=S)Nc1ccc(Br)cc1)c1ccccc1	-24%	-25%	-27%	-3	-17%	17%
COc1ccc(CC2(C)OC(c3ccc([N+](=O)[O-])cc3)=NN2C(C)=O)cc1 (stereo unspecified)	?	11µM*	1%	-7	?	?
Cc1cccc(OCC(=O)NNC(=O)Cn2c(=O)cnc3ccccc32)c1	-2%	-7%[2.33 µM]	-3%	-3	-4%	44%
SMILES	JMJD2A Tudor	G9a inh	PLK1 PBD block	PI5P4Ka inh	BAZ2B block	HP1b chromo inh
O=C(CSc1ccc(Cl)cc1)N1CCOCC1	-17%	4%[12.7 µM]	-11%	8	2%	41%
CCc1cccc(C)c1NC(=O)c1cn2c3c(ccc(Cl)c3c1=O)OC(C)C2 (stereo unspecified)	-15%	-45%[59 µM]	/	/	-3%	23%
CC(C)CC(=O)N1CCN(Cc2ccc(Cl)cc2)CC1	10µM*	/	13%	-4	?	?
CC1CCCC(C)N1C(=O)CN1C(=O)NC2(CCCCCC2)C1=O (stereo unspecified)	/	/	-4%	2	/	/
CC(C)(C)N/N=C1\CC(c2ccccc2)Oc2ccccc21 (stereo unspecified)	-9%	?	30µM*	8	12%	23%
O=C1c2oc3ccccc3c(=O)c2C(c2ccccc2F)N1Cc1ccc2c(c1)OCO2 (stereo unspecified)	-15%	-31%[59 µM]	/	/	1%	8%
COC(=O)c1ccc(C2/C(=C(/O)c3ccc(OC)cc3)C(=O)C(=O)N2CC2CCCO2)cc1 (stereo unspecified)	-10%	-31%[12.7 µM]	-4%	/	5%	2%
Cc1ccc(OCCNC(=O)CNC(=O)Cc2cccc3ccccc23)cc1	-2%[57.1 µM]	/	/	/	/	17%[57 µM]
CC(=O)/C(=N/Nc1cccc(Cl)c1)Sc1nnc(C(O)c2ccccc2)n1-c1ccccc1 (stereo unspecified)	-17%	?	-3%	3	-38%	35%
COc1ccc(NC(=S)NC(NC(C)=O)C(Cl)(Cl)Cl)c([N+](=O)[O-])c1 (stereo unspecified)	-26%	11µM*	24µM*	?	-6%	?
CCS(=O)(=O)N1CCN(c2cc3c(cc2[N+](=O)[O-])n(C)c(=O)n3C)CC1	-31%	?	?	2	56µM*	-22%
CCS(=O)c1ccccc1C(=O)OCC(=O)N1CCC(c2ccccc2)=N1 (stereo unspecified)	-7%	/	7%	6	/	35%
CC(=O)c1c(C)[nH]c(-c2ccccc2)c1C	?	-9%[59 µM]	-8%	2	50µM*	-26%
CCCN1CCN(C(=O)Cn2ncc3c4ccccc4n(Cc4cccc(Cl)c4)c3c2=O)CC1	-36%	-4%[59 µM]	/	/	-32%	2%
CCN1CCc2nc3sc(C(=O)c4ccccc4)c(N)c3cc2C1	?	11µM*	/	/	-33%[57.1 µM]	0%
CCOc1ccc(S(=O)(=O)N2CCN(c3nc(-c4ccccc4)nc4ccccc34)CC2)cc1OCC	-23%	/	/	/	/	26%
CC(=O)N1CCC2(CC1)OC(=O)C(C)=C2C(=O)NCc1cccc(Cl)c1	-4%	10%[59 µM]	/	/	2%	-12%
Cc1ccc(C2C(C#N)=C(N)N(c3cccnc3)C3=C2C(=O)CCC3)s1 (stereo unspecified)	-32%	40µM*	?	-1	?	49%
O=C(NC(=S)Nc1ccc(S(=O)(=O)Nc2nccs2)cc1)c1ccc(F)cc1	-34%	10µM*	-20%	-15	?	-24%
CCCCn1c(SCc2c(C)noc2C)nc2cc(S(N)(=O)=O)ccc21	-6%	50µM*	-13%	-10	0%	34%

Bioassay records deposited in PubChem BioAssay by National Center for Advancing Translational Sciences (NCATS).
